Sfp inh – qHTS Assay for Inhibitors of Bacillus subtilis Sfp phosphopantetheinyl transferase (PPTase); Biochemical Sfp PPTase activity, qHTS; 4'-phosphopantetheinyl transferase ffp (Bacillus subtilis), Q9F4F7; Potency, µM, inactives show largest response in the series, negative = inhibition, actives largely listed as inhibitors; AID 1490, 2009; actives 3.5% (n = 310,000);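 further: the enzyme is Sfp with the accession as filed and its product quenches rhodamine fluorescence; 0% = enzyme reaction without inhibitor and -100% = no enzyme wells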
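Reaction rates are the 30-min fluorescence difference (ex 525, em 598 nm) in wells containing 15 nM Sfp, 5 uM rhodamine-CoA and 12.5 uM BHQ-2-YbbR at pH 7.6 with 10 mM MgCl2.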
JMJD2A Tudor – qHTS Assay for Inhibitors of JMJD2A-Tudor Domain | Lysine-specific demethylase 4A (Homo sapiens), O75164 | AlphaScreen JMJD2A-Tudor / H3K4me3 peptide binding | Potency, µM (highest dose often 114 µM), for the others: at the top dose activity change, negative = inhibition, most hits filed as inhibitors | actives 4.4% (n = 390,000) | AID 504339, 2011; further: on the % scale 0 is the no-effect control and ±100 the full control effect; nearly all actives have a fitted effect of over 50% in size
HP1b binding inh – HTS for Inhibitors of HP1-beta Chromodomain Interactions with Methylated Histone Tails; actives 0.56% (n = 390,000); Chromobox protein homolog 1 (Homo sapiens), P83916; AlphaScreen HP1-beta / biotin-H3K9me3 peptide binding; Potency, µM (series often up to 114 µM), for the others: at the highest dose activity change, negative = inhibition, hits mostly inhibitors; further: nearly all actives have a fitted effect of over 70% in size
Target sequence (P83916 whole entry, looked up): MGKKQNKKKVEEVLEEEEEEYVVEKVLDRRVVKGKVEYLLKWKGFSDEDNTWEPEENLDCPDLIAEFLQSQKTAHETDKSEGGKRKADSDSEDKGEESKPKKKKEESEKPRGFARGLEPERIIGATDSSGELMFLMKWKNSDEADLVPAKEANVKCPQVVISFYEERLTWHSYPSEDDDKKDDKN
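AlphaScreen: HP1-beta (50 nM) preformed 30 min with biotin-H3(1-18)K9me3 peptide (50 nM) in PBS pH 7.4, 0.01% Tween-20. Compound added for 30 min at RT, then streptavidin donor/nickel chelate acceptor beads (10 ug/mL) for 30 min.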
G9a block – qHTS Assay for Inhibitors of Histone Lysine Methyltransferase G9a. Histone-lysine N-methyltransferase EHMT2 (Homo sapiens), Q96KQ7. G9a H3K9 monomethylation, AlphaScreen, 2 h. Potency, µM (titrated, usually from 102 µM), for inactives: at the top dose activity, negative = inhibition, most hits filed as inhibitors. actives 8.8% (n = 350,000). AID 504332, 2011; further: on the % scale 0 is the no-effect control and ±100 the full control effect; nearly all actives have a fitted effect of over 75% in size
Target sequence (Q96KQ7 913-1193 limits assumed): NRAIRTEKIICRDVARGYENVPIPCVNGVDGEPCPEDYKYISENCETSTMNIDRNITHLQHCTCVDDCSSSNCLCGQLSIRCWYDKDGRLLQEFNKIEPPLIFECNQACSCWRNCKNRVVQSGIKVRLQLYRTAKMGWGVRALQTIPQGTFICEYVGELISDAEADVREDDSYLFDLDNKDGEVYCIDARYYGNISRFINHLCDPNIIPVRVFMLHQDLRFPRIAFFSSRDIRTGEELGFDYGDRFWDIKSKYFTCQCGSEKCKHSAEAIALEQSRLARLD
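Using a bead-based AlphaScreen, monomethylated H3K9 product from 2 h room-temperature reactions (G9a 20 nM, peptide 500 nM, SAM 20 uM) was detected with 0.5 ug/mL rabbit anti-H3K9me1 antibody.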
BAZ2B inh – qHTS Assay for Inhibitors of BAZ2B; Bromodomain adjacent to zinc finger domain protein 2B (Homo sapiens), Q9UIF8; AlphaScreen BAZ2B-H3K14Ac peptide displacement; Potency, µM (top dose mostly 114 µM), inactives show top-dose activity change, negative = inhibition, usual class: inhibitors; actives 4.4% (n = 360,000); AID 504333, 2011; further: on the % scale 0 is the no-effect control and ±100 the full control effect; nearly all actives have a fitted effect of over 60% in size
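Protein-peptide AlphaScreen: BAZ2B 50 nM, b-H3K14Ac 50 nM, 1x PBS pH 7.4 + 0.01% Tween-20. Preincubation 30 min RT; cpd 30 min RT (top 110 uM); beads 20 min RT, light-protected.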
* hit, by the source's call; ? = inconclusive; . = no result shown; ! = repeats disagree; [ ] = remark or other dose. A selection: hits, their analogues and other compounds. The true share with any hit is near 12%. The call rests on the fitted dose curve; in most records, active means well fitted curve in the direction sought with a large enough effect; inconclusive means small, poorly fitted or top-dose-only effect, or another doubt; inactive means no such curve, though single readings can be large; an effect the other way counts as inactive or inconclusive. Potency means the concentration at half of the fitted maximal effect.

SMILES | Sfp inh | JMJD2A Tudor | HP1b binding inh | G9a block | BAZ2B inh
Cc1ccc(N=C2NC(=O)/C(=C\c3ccco3)S2)cc1 | -19.7% | ? | -20.9% | ? | 39.8µM*
Cc1cc(NC(=O)Cc2cccs2)no1 | -18.7% | 17.8µM* | ? | ? | 44.7µM*
C[C@@H]1CN([C@@H](C)CO)C(=O)c2cccc(NC(=O)Nc3ccccc3)c2O[C@H]1CN(C)C(=O)Nc1cccc2ccccc12 | . | -25.5% | 21.6% | . | .
O=C(N=Nc1c(O)[nH]c2ccccc12)c1cc(NS(=O)(=O)c2cccs2)cc(NS(=O)(=O)c2cccs2)c1 | -5.0% | -20.6% | 0.2% | -2.2% | -17.5%
Cc1[nH]n(-c2ccccc2)c(=O)c1S(=O)(=O)c1ccccc1 | -6.8% | -27.3% | 33.0% | 44.7µM* | 42.1%
O=c1[nH]c(=O)c2nc(-c3ccc(Cl)cc3)cnc2[nH]1 | 7.5% | -10.2% | ? | ? | -11.2%
CN(C)C(=O)c1ccc(-c2ccc3ncnc(NCc4cccs4)c3c2)cc1 | -6.0% | . | . | 1.6%[0.501 µM] | .
O=C(N/N=C/c1cccn1-c1ccc([N+](=O)[O-])cc1)C(O)c1ccccc1 (centres undefined) | 17.8µM* | ? | -14.0% | 44.7µM* | ?
Cc1ccc(S(=O)(=O)Nc2ccccc2C(=O)OC(C)C(=O)Nc2ccc3ccccc3c2)cc1[N+](=O)[O-] (centres undefined) | 2.0% | -29.8% | -0.9% | 50.1µM* | -37.9%
CCC1(c2ccccc2)NC(=O)N(CC(=O)Nc2ccccc2C(=O)NC2CC2)C1=O (centres undefined) | . | -10.8% | 37.1% | 50.1µM* | 4.5%
O=S(=O)(Cc1ccccc1)NCc1ccccn1 | -12.5% | 3.55µM* | 7.9% | ? | -11.5%
Cc1ccc(-n2[nH]c3c4c(ccc3c2=O)C(=O)c2ccccc2C4=O)cc1 | 9.7% | -11.2% | -14.3% | 2.82µM* | -12.8%
CCCCSc1nc2c([nH]1)c(=S)n(C)c(=O)n2C | . | -17.4% | 6.0% | . | .
O=C(CSC(=O)c1ccccc1)Nc1ccccc1F | . | -15.2% | ? | . | .
O=C(CNCC1CCCO1)N1CCCc2ccccc21 (centres undefined) | -10.9% | 3.98µM* | ? | ? | 56.2µM*
COc1ccccc1Oc1ccc(S(=O)(=O)N2CCN(C)CC2)cc1 | 16.4% | -22.1% | -1.5% | -19.0% | .
O=C(Nc1ccc(CN2CCOCC2)cc1)c1ccc(-c2ccc(Cl)cc2Cl)o1 | -3.6% | -27.1% | 2.9% | 39.8µM* | ?
COc1ccc(OC)c(CCNC(=O)CCC(=O)N2CCOc3ccc(C)cc32)c1 | 15.4% | -23.8% | 15.2% | 4.4% | -35.4%
N#Cc1ccccc1CN1C(=O)c2ccccc2S1(=O)=O | 3.3% | -3.7% | 39.3% | 24.8% | -4.8%
CCCCCCCCS(=O)C1CCS(=O)(=O)C1 (centres undefined) | 11.7% | 11.3% | 45.7% | 39.8µM* | 1.5%
O=C(CCS(=O)(=O)c1ccccc1Cl)NCCC1=CCCCC1 | 14.4% | -2.2% | 24.6% | 26.5% | -7.8%
CC(O)CNc1nc2c(c(=O)n(Cc3ccccc3)c(=O)n2C)n1C (centres undefined) | 3.1% | -15.3% | 13.9% | 14.3% | -2.9%
Cc1ccc(-c2ccccc2NC(=O)C2C3C=CC(C3)C2C(=O)O)o1 (centres undefined) | 25.1µM* | -30.5% | -6.5% | ? | 56.2µM*
CCOC(=O)[C@H](CCc1ccccc1)N[C@@H](C)C(=O)N1C(=O)N(C)C[C@H]1C(=O)O | -3.6% | . | . | -30.3%[12.7 µM] | .
N#Cc1ccccc1NC(=O)CSc1ccc([N+](=O)[O-])cn1 | -13.9% | -1.4% | 9.5% | 50.1µM* | 0.6%
SMILES | Sfp inh | JMJD2A Tudor | HP1b binding inh | G9a block | BAZ2B inh
COc1ccc(C(=O)c2ccc(N3CCOCC3)cc2)c(OC)c1 | 0.0% | -17.4% | -1.8% | 25.1µM* | -8.9%
C[C@H](NC(=O)c1nc[nH]c1C(=O)NCCCCCN)C(=O)OC(C)(C)C | . | 56.2µM* | 12.5% | 22.6%[2.33 µM] | 50.1µM*
O=C(NCc1ccc(S(=O)(=O)Nc2ccccc2Cl)s1)c1ccccc1 | 0.5% | -4.3% | 43.4% | 79.4µM* | 0.4%
O=c1oc(-c2ccc(C(F)(F)F)cc2)nn1Cc1cc(Cl)ccc1O | 1.4% | . | . | . | .
CC(C)(C)OC(=O)NCc1ccc(CNC(=O)c2nc[nH]c2C(=O)N2CCc3ccccc3C2)cc1 | . | -22.5% | 45.4% | 9.1%[2.33 µM] | 50.1µM*
Cc1sc2nc(-c3cccs3)nc(N3CCCN(C)CC3)c2c1C | 56.2µM* | . | . | -26.3%[59 µM] | 6.7%
CC(Sc1ccc2nnc(-c3ccc(F)cc3)n2n1)C(=O)O (centres undefined) | -2.3% | ? | -16.4% | 3.55µM* | -11.2%
CCCCn1c(N)c(N(CC(C)C)C(=O)C2CCC2)c(=O)[nH]c1=O | . | 12.1% | 30.6% | 14.7%[12.7 µM] | -2.4%
COc1ccc(N2CCN(S(=O)(=O)CCNC(=O)c3ccc(Br)o3)CC2)cc1 | 16.3% | -16.7% | 25.3% | 79.4µM* | -5.8%
Nc1n[nH]c(=S)n1/N=C1/C(=O)Nc2ccccc21 | 11.2µM* | 2.51µM* | 15.8µM* | 1µM* | -24.8%
CC1=NC(=O)C(N=Nc2ccccc2C(=O)O)N1c1ccccc1 (centres undefined) | -7.2% | ? | -12.6% | -12.3%[12.7 µM] | 28.2µM*
Cc1ccc(CSc2ncnc3ccccc23)cc1 | -7.9% | 96.5% | 144.4% | 176.4% | 105.6%
CCOC(=O)c1c(NC(=O)Cc2ccccc2)sc2c1CC(C)(C)NC2(C)C | -4.3% | -27.6% | 19.2% | ? | -11.1%
NC(=S)NC1CCS(=O)(=O)C1 (centres undefined) | 15.1% | 10.0% | 38.7% | -2.7% | 8.8%
Cc1cc(C)c2c(N)c(C(=O)NN)sc2n1 | -9.8% | -5.9%[11.4 µM] | 50.4% | -43.1% | -34.9%
Cc1cc(C)c(NC(=O)CSc2nc(=O)[nH]c3c2CCCC3)c(C)c1 | . | 1.3% | 32.6% | -0.7%[59 µM] | -0.7%
CC(Sc1ccsc1[N+](=O)[O-])C(=O)NCc1ccco1 (centres undefined) | 50.1µM* | -31.7% | 8.9% | ? | -28.8%
CCCSc1nc2c(cnn2-c2ccc(C)c(C)c2)c(=O)[nH]1 | 1.3% | -5.0% | 12.8% | 1.6% | 1.2%
Cc1nc2cc(NS(=O)(=O)c3cccc4cccnc34)ccc2s1 | 6.6% | -10.3% | 35.3% | . | 7.4%
CCCNC(=O)c1ccc2c(c1)S(=O)(=O)c1ccccc1C2=O | 2.8% | -13.6% | 13.4% | . | -11.1%
O=C(CSc1ncccn1)N/N=C/c1cccc([N+](=O)[O-])c1 | 14.0% | 0.7% | 27.5% | 2.8%[59 µM] | 1.1%
CCCCNCCOCCSc1ccc(Cl)cc1 | -10.2% | 1.41µM* | ? | 8.91µM* | ?

High-throughput results as filed in PubChem BioAssay.
